# The list is not random: actives were taken first. Their share in the collection is about 0.9%.
# CDC25B CDK2 inh: human CDC25B-CDK2/CyclinA binding inhibition. P30305+P24941. actives 0.72% (n = 94,000). HTRF CDC25B-CDK2/CyclinA binding, anti-His/anti-Flag; stronger effect = higher value. z-score (no concentration beside the values); in the data active = z-score above about 3.2
# HIV TAR-Tat: HIV-1 TAR-Tat binding disruption; AID 1259389; z-score (no concentration beside the values); actives 0.6% (n = 100,000); HIV-1 TAR RNA, Tat peptide displacement FRET; stronger effect = higher value; active = z-score of 3 or more in at least 2 runs
# An asterisk follows results filed as active; / = not tested or not shown.
SMILES,CDC25B CDK2 inh,HIV TAR-Tat
c1cc(CNc2ccc3c(c2)OCO3)ccn1,0.08,0.91
COc1ccccc1-n1cnc2cc(NCc3ccncc3)ccc21,13.2*,0.48
COc1ccc(NC(=O)c2sc(=S)n3c2[nH]c(=O)c2ccccc23)cc1OC,/,3.61
CCOc1cc(C2CC(=O)N3CN(c4ccccc4)CSC3=C2C#N)cc(Br)c1O (stereo not given),8.8*,30.6*
NC(CO)C(=O)NNCc1ccc(O)c(O)c1O (stereo not given),-1.46,13.3*
CCSc1nn2c(=O)cc(COc3cc(C)ccc3C)nc2s1,1.08,7.7*
CCCNC(=O)C(CC)n1nc(C)n2c(cc3sccc32)c1=O (stereo not given),-0.69,1
Cc1cc(=O)c2c(O)c3c(O)cc(O)c4c5c(O)cc(O)c6c(O)c7c(=O)cc(C)c8c1c2c(c34)c(c65)c78,/,7.83*
O=C(c1cccs1)N1CCN(CCOc2ccccc2)CC1,4.28,/
Cc1cc(C)n2c(SCc3ccc(C(=O)c4ccccc4)cc3)nnc2n1,8.33*,1.51
Cc1ccc2c(=O)c(C(=O)c3ccc(F)cc3)c[nH]c2n1,/,-1.97
CC1CCc2c(sc3ncnc(N4CCCCCC4)c23)C1 (stereo not given),-1.12,/
COC(=O)c1sccc1NC(=O)COCc1cc(-c2cccs2)on1,/,0.14
COc1ccc(Cl)cc1Nc1nc(-c2c(C)nc3ccccn23)cs1,6.62,8.26*
CCc1nnc(NC(=O)Cc2coc3c(C)c(C)ccc23)s1,-1.92,-0.39
COc1ccc(NC(=O)CSc2ccsc2[N+](=O)[O-])cc1Cl,3,10.3*
O=C1COc2cc(-c3c(N4CCCCC4)c(=O)c3=O)ccc2N1,/,1.4
O=C(c1cc2nc(-c3cccs3)cc(C(F)(F)F)n2n1)N1CCCC1c1ccco1 (stereo not given),0.74,1.18
CCNc1nc2[nH]c(=O)cc(O)c2s1,10.6*,-0.15
CCS(=O)(=O)N1CCCc2ccc(NS(=O)(=O)c3cc(OC)ccc3OC)cc21,/,-0.11
Cc1ccc2c(c1)-c1cc(C)nn1C(c1cc(C)ccc1O)N2 (stereo not given),1.41,2.17
O=C(c1cnn(-c2ccccc2)c1-n1cccc1)N1CCCC(C(=O)N2CCc3ccccc3C2)C1 (stereo not given),-1.2,0.53
Clc1ccc(Cc2nnc3sc(/C=C/c4ccco4)nn23)cc1,4.16*,19.1*
CCOc1ccc(C2CC(=O)N3CN(C)CSC3=C2C#N)cc1OC (stereo not given),3.64*,-0.1
Cc1nn(C)c(C)c1CNC(=O)Nc1ccc(Br)cc1,/,1.23
SMILES,CDC25B CDK2 inh,HIV TAR-Tat
O=C1C2=C(NC3=C(C(=O)c4ccccc43)C23C(=O)Nc2ccccc23)c2ccccc21,12.3*,/
O=C(O)c1cc(-c2cccc(Cl)c2)nc2n[nH]c(-c3ccc(F)cc3)c12,/,2.68
CC(C)CN1C(=O)c2ccccc2C(C(=O)NCC2CCCO2)C1c1cccs1 (stereo not given),/,2.62
CCCN1C(=O)c2ccc(-c3ccco3)n2CC1(C)C(=O)NCCC(C)C (stereo not given),/,-6.08
O=c1c(O)cccc2cc(O)c(O)c(O)c12,/,30.4*
C/C(=C\c1ccccc1)c1nnc2[nH]c(=O)n(C)c(=O)c2n1,-0.65,18.7*
CCc1nc(SCc2cc(=O)n3ccsc3n2)n[nH]1,/,0.23
CCOc1cc(C2CC(=O)N3CN(c4ccc(Br)cc4)CSC3=C2C#N)ccc1O (stereo not given),2.96,26.8*
COc1ccc(N(Cc2ccc(F)cc2Cl)C2=NC3CS(=O)(=O)CC3S2)cc1 (stereo not given),0.16,0.42
CN1CCN(CCCNC(=O)Cn2c(=O)c3cccn3c3cccnc32)CC1,/,0.81
O=C1c2[nH]nc(-c3ccccc3O)c2C(c2cccc(OCc3ccccc3)c2)N1Cc1ccco1 (stereo not given),0.31,1.02
COc1cc(/C=C/C(=O)CC(=O)/C=C/c2ccc(O)c(OC)c2)ccc1O,/,15.1*
COc1cc(C2CC(=O)N3CN(C4CCCCC4)CSC3=C2C#N)ccc1O (stereo not given),3.78*,-0.98
O=C(Nc1ccc(F)cc1)c1noc2ncnc(N3CCOCC3)c12,/,-0.43
Cc1nn(-c2nc3ccccc3o2)c2c1C(c1ccc(F)c(Br)c1)CC(=O)N2 (stereo not given),/,0.31
CCn1nc(-c2ccccn2)nc2c(=O)n(C)c(=O)nc1-2,-2.32,-2.04
CC(=O)Nc1sc2c(c1C#N)CCCC2,0.23,0.23
Cc1cc(NC(=O)CSc2nc3c(cnn3-c3ccccc3)c(=O)[nH]2)no1,/,1.16
CC(=O)N1N=C(c2cccc(Br)c2)OC1c1ccccn1 (stereo not given),/,0.36
COC(=O)CN1C(=O)CSc2ccc(S(=O)(=O)Nc3ccc(F)cc3Cl)cc21,/,0.81
Cc1ccc2[nH]c(=O)c(CN(C(C)C)S(=O)(=O)c3ccccc3)cc2c1,-2.77,19.1*
Cc1cc(C)n2c(SCc3ccc(Br)cc3)nnc2n1,-1.4,0.81
COc1ccc(N2CSC3=C(C#N)C(c4ccc(O)c(OC)c4)CC(=O)N3C2)c(OC)c1 (stereo not given),3.49*,-4.14
CN1CC(=O)Nc2cc(C(=O)NC3CCCC3)ccc21,/,0.47
COc1cc(/C=C/C(=O)O)ccc1O,/,1.49
SMILES,CDC25B CDK2 inh,HIV TAR-Tat
O=c1c(NCc2ccccc2)c(-c2ccc(Cl)cc2)c1=O,/,-0.88
O=C(CSCC(=O)Nc1cccc(C(F)(F)F)c1)Nc1ccccc1,-1.51,/
O=S(=O)(Nc1ccc(Oc2ccc(F)cc2)cc1)c1ccc(Cl)cc1,12.5*,/
CS(=O)(=O)N1CCc2cc(C(=O)NCc3ccco3)ccc21,-0.51,14.5*
O=C1N(Cc2ccccc2F)C2CS(=O)(=O)CC2N1c1ccc(F)cc1 (stereo not given),/,-0.41
CC(Sc1nnc(-c2ccncc2)o1)C(=O)Nc1ccc2c(c1)OCCO2 (stereo not given),10.6*,1.27
O=C(Nc1nnc(SCc2nc3ccccc3[nH]c2=O)s1)c1ccccc1,/,1.1
Cc1sc2ncn(CC(=O)N3CCN(C)CC3)c(=O)c2c1S(=O)(=O)N1CCCCC1,-0.41,/
COc1ccc(-c2coc3cc(O)ccc3c2=O)c(O)c1O,/,22.7*
O=C(c1cnc(N2CCCC2)nc1)N1CCN(C(=O)c2ccco2)CC1,/,0.78
Cc1nc(N2CCN(C)CC2)ncc1C(=O)NCCC(C)C,/,1.26
CC1(C)CC(=O)C2=C(C1)NC1=C(C(=O)CC(C)(C)C1)C2c1ccc(O)cc1,/,0.06
CSc1ccc(CCNC(=O)CCC(=O)N2CCSc3ncccc32)cc1,/,-2.16
Cc1ccc(-c2cc(C(=O)N3CCN(C(c4ccccc4)c4ccccc4)CC3)c3ccccc3n2)cc1C,-13,/
O=C(Nc1ccc(F)cc1F)c1cnn(-c2cccc(F)c2)c1C1CCNCC1,/,0.29
COCCNC(=O)CCc1nc2sc3c(c2c(=O)[nH]1)CCCCC3,/,0.44
CC(C)OC(=O)C(C(=O)C(F)(F)F)c1cc(NS(=O)(=O)c2ccc(Br)cc2)c2ccccc2c1O (stereo not given),18.7*,/
